# More than one record can exist for a structure, and the calls need not agree. The source made the active and inactive calls. The calls were made as follows: active = hit-call score of the fitted dose curve at least 0.9, where 1 is the maximum; inactive = score below 0.9.
# Test: CCTE_Shafer_MEA_acute_interburst_interval_mean: CCTE's Neural Acute Assay for Mean Interburst Interval, Shafer Lab (AID 2284016);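 also: percent change of mean interburst interval versus each well's own pre-dose baseline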
# Method: CCTE_Shafer_MEA_acute assay is conducted using Axion Biosystems 48 well microelectrode array (MEA) plates and Maestro recording system. Each well of the MEA plate contains a grid of 16 microelectrodes embedded in the culture surface. Electrically active cells, such as neurons, can be cultured over the electrodes, and electrical activity in these cells can be recorded extracellularly. The spontaneous firing of neurons is captured from each electrode on a microsecond timescale providing both temporally and spatially precise data. […] The CCTE_Shafer_MEA_acute assay uses primary cultures of rat cortical neurons. As these cultures mature over time, neural networks develop functional activity and form cohesive networks in which electrical activity can be highly coordinated. Baseline 40-minute recordings are made on days post-plating 13 or 15, followed by a secondary 40-minute recording after chemical exposure.CCTE_Shafer_MEA_acute_interburst_interval_mean is a component of the CCTE_Shafer_MEA_acute assay. It measures the average time between the start of consecutive single-electrode bursts (temporally-clustered groups of action potential firing) during a recording in a microelectrode array (MEA) using Axion Biosystems Maestro 768 channel amplifier with the AxIS adaptive spike detector. The recordings before and after chemical treatment are used to calculate a percent change in the mean inter-burst interval in each well.Data from the assay component CCTE_Shafer_MEA_acute_interburst_interval_mean was analyzed into 1 assay endpoint. This assay endpoint, CCTE_Shafer_MEA_acute_interburst_interval_mean, was analyzed in the negative analysis fitting direction relative to DMSO as the negative control and baseline of activity. Using a type of functional reporter, gain or loss-of-signal activity can be used to understand electrical activity.
# Spontaneous activity in the cortical cultures was recorded using an Axion Biosystems Maestro 768 channel amplifier and Axion Integrated Studios (AxIS) v1.8 (or later) software. The amplifier recorded from all channels simultaneously (gain = 1200 x; sampling rate = 12.5 kHz/channel): raw signals were filtered with a Butterworth band-pass filter (300-5000 Hz), which filters out slower local field potentials leaving only fast potentials, i.e., "spikes", arising from extracellular currents associated with action potentials (Pine 2006; Wheeler and Nam 2011). On-line spike detection of filtered signals was conducted with the AxIS adaptive spike detector, using a threshold of 8x the root mean squared (rms) noise on each channel. Any electrodes with rms noise levels greater than 5 uV were grounded (e.g., no data were recorded). Once grounded, an electrode was grounded for the duration of the experiment. All recordings were conducted at 37 C. Wells were deemed usable if on the day of the exposure >/= 10 electrodes were active (defined as >/= 5 spikes/min). On DIV 13 or 15, a minimum of three wells from one cortical culture preparation were treated with each compound (0.03-40 uM). Prior to recording baseline activity, each mwMEA plate was placed in the Maestro at 37 C and allowed to sit for 20 min while firing rates stabilized. Baseline activity (40 min) was recorded before the addition of each compound. An additional 40 min of spontaneous activity was recorded in the presence of each compound. Changes in network parameters relative to baseline were assessed following compound treatment.
Compound,outcome,AC50
CC(C)C(=O)OCC(C)(C)C(OC(=O)C(C)C)C(C)C (configuration not stated),inactive,–
CCCCCCCCCC[N+](C)(C)CCCCCCCCCC,inactive,–
O=C(O)C(F)(F)C(F)(F)C(F)(F)C(F)(F)C(F)(F)F,inactive,–
Oc1ccc(C(c2ccc(O)cc2)(C(F)(F)F)C(F)(F)F)cc1,inactive,–
CCCCCCCCCc1ccc(O)cc1,inactive,–
ClC(Cl)=C(c1ccc(Cl)cc1)c1ccc(Cl)cc1,inactive,–
CC(c1ccc(O)cc1)(c1ccc(O)cc1)c1ccc(O)cc1,inactive,–
O=C(NC(=O)c1c(F)cccc1F)Nc1cc(Cl)c(OC(F)(F)C(F)F)c(Cl)c1,–,20 µM (active)
CCSC(=O)N(CC)C1CCCCC1,–,31.7 µM (active)
CCC(C)c1cc([N+](=O)[O-])cc([N+](=O)[O-])c1O (configuration not stated),–,31.4 µM (active)
CC#Cc1cc(C)nc(Nc2ccccc2)n1,–,4.15 µM (active)
COS(=O)(=O)OC,inactive,–
CN(C)CCO,inactive,–
Clc1ccc(C(Cl)(Cl)Cl)cc1,inactive,–
CO/C=C(/C(=O)OC)c1ccccc1COc1cccc(C(F)(F)F)n1,–,5 µM (active)
ClC1=C(Cl)[C@]2(Cl)[C@@H]3[C@H]4C[C@H]([C@@H]5O[C@H]45)[C@@H]3[C@@]1(Cl)C2(Cl)Cl,inactive,–
CCC(C)(CC)c1cc(NC(=O)c2c(OC)cccc2OC)on1,inactive,–
ClC1=C(Cl)[C@]2(Cl)[C@@H]3[C@@H](Cl)[C@H]4O[C@H]4[C@@H]3C1(Cl)C2(Cl)Cl,inactive,–
O=C(N[C@H]1CN2CCC1CC2)c1cc2ccoc2cn1,inactive,–
CCCN(CCC)N=O,inactive,–
CCC(C)(c1ccc(O)cc1)c1ccc(O)cc1,inactive,–
Nc1ccc(-c2ccc(N)cc2)cc1,inactive,–
COc1ccc(O)c(C(C)(C)C)c1,inactive,31.9 µM (active)
c1ccc(-c2ccccc2)cc1,inactive,–
C=CC(N)=O,inactive,–
ClC1=C(Cl)[C@]2(Cl)[C@@H]3[C@@H]4C[C@@H]([C@H]5O[C@@H]45)[C@@H]3[C@@]1(Cl)C2(Cl)Cl,inactive,–
